Assay results from PubChem BioAssay AID1159580 (chemical genetic matrix, 2015).
Several values for one entry are separate records, joined by “and”; a condition that tells them apart may be missing. Equal entries are not always repeated. The campaign covered roughly 5,500 compounds. About 2,000 (36%) were called active. Roughly 18% stayed inconclusive and do not appear here. Cut-off read from the data, not from the text of the source: active = normalized growth mostly below about 0.91 (no sharp cut-off); inconclusive = no clear call, values can overlap the other calls; inactive = mostly above about 0.92. Some of the results follow.

Assay: chemical genetic growth profiling, strain panel (AID 1159580);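 note: tested at 20 µM; growth read once vehicle control cultures reached saturation at 30 °C; 1 = growth at the plate median or of vehicle wells; lower values mean less growth of the strain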
Conditions: S. cerevisiae deletion strains, growth OD

Measured: normalized growth

COc1cc([C@@H]2c3cc4c(cc3C(O[C@@H]3O[C@@H]5CO[C@@H](c6cccs6)OC5[C@H](O)[C@H]3O)C3COC(=O)[C@@H]32)OCO4)cc(OC)c1O (stereo not given in full)
inactive: locus YAL013W, strain DEP1, hits give low values 1.01 | locus YAL021C, strain ccr4, hits give low values 0.986 | locus YAL026C, strain drs2, hits give low values 0.957 | locus YAL030W, strain snc1, hits give low values 0.995 | locus YBL061C, strain skt5, hits give low values 0.981 | locus YBR009C, strain hhf1, hits give low values 0.955 | locus YBR021W, strain FUR4, hits give low values 1 | locus YBR023C, strain chs3, hits give low values 1.01 | locus YBR171W, strain sec66, hits give low values 0.981 | locus YBR229C, strain ROT2, hits give low values 1 | locus YBR231C, strain swc5, hits give low values 0.997 | locus YBR279W, strain paf1, hits give low values 0.967 | locus YCL011C, strain gbp2, hits give low values 0.987 | locus YCL016C, strain dcc1, hits give low values 1.02 | locus YCL029C, strain bik1, hits give low values 1.03 | locus YCL061C, strain MRC1, hits give low values 0.969 | locus YCL069W, strain vba3, hits give low values 0.971 | locus YCR088W, strain abp1, hits give low values 0.984 | locus YDL005C, strain med2, hits give low values 0.971 | locus YDL035C, strain GPR1, hits give low values 1.02 | locus YDL040C, strain nat1, hits give low values 0.982 | locus YDL074C, strain BRE1, hits give low values 0.996 | locus YDL101C, strain DUN1, hits give low values 1.01 | locus YDL134C, strain PPH21, hits give low values 1.01 | locus YDL185W, strain tfp1, hits give low values 1.03 | locus YDL192W, strain arf1, hits give low values 1.02 | locus YDR001C, strain nth1, hits give low values 0.985 | locus YDR069C, strain doa4, hits give low values 0.983 | locus YDR101C, strain arx1, hits give low values 1 | locus YDR137W, strain rgp1, hits give low values 0.972 | locus YDR150W, strain NUM1, hits give low values 0.998 | locus YDR159W, strain sac3, hits give low values 0.932 | locus YDR162C, strain NBP2, hits give low values 1.01 | locus YDR195W, strain ref2 0.961 | locus YDR297W, strain sur2, hits give low values 0.992 | locus YDR318W, strain mcm21, hits give low values 1.02 | locus YDR334W, strain swr1, hits give low values 0.972 | locus YDR335W, strain msn5, hits give low values 0.99 | locus YDR388W, hits give low values 1.01 | locus YDR392W, strain spt3, hits give low values 0.97 | locus YDR502C, strain sam2, hits give low values 1.02 | locus YEL003W, strain gim4, hits give low values 0.969 | locus YEL037C, strain rad23, hits give low values 0.964 | locus YEL061C, strain CIN8 (second series), hits give low values 0.967 | locus YEL061C, strain CIN8, hits give low values 1 | locus YER015W, strain faa2, hits give low values 0.989 | locus YER016W, strain bim1, hits give low values 0.999 | locus YER110C, hits give low values 1.02 | locus YER111C, strain swi4, hits give low values 0.98 | locus YER155C, strain BEM2 (second series), hits give low values 1.01 | locus YER155C, strain BEM2, hits give low values 1 | locus YER167W, strain BCK2, hits give low values 1.01 | locus YFR010W, strain ubp6, hits give low values 0.956 | locus YGL078C, strain dbp3, hits give low values 1.02 | locus YGL086W, strain mad1, hits give low values 1.01 | locus YGL167C, strain pmr1, hits give low values 0.981 | locus YGL173C, strain kem1, hits give low values 0.983 | locus YGL227W, strain vid30, hits give low values 0.994 | locus YGL240W, strain doc1, hits give low values 1.01 | locus YGL248W, strain PDE1, hits give low values 1 | locus YGL253W, strain hxk2, hits give low values 0.964 | locus YGR135W, strain pre9, hits give low values 1.01 | locus YGR229C, strain SMI1, hits give low values 1 | locus YGR252W, strain gcn5, hits give low values 1.03 | locus YHR013C, strain ard1, hits give low values 0.997 | locus YHR027C, strain rpn1, hits give low values 0.975 | locus YHR030C, strain SLT2, hits give low values 1 and 1.02 | locus YHR079C, strain IRE1 (second series), hits give low values 1.02 | locus YHR079C, strain IRE1, hits give low values 1.01 | locus YHR094C, strain hxt1, hits give low values 1.01 | locus YHR129C, strain ARP1, hits give low values 1 | locus YHR142W, strain chs7, hits give low values 0.981 | locus YHR200W, strain rpn10, hits give low values 1.01 | locus YIL066C, strain RNR3, hits give low values 1.01 | locus YIL073C, strain SPO22, hits give low values 1.04 | locus YIL125W, strain kgd1, hits give low values 1.01 | locus YIR030C, strain dcg1, hits give low values 1.02 | locus YJL092W, strain hpr5, hits give low values 0.977 | locus YJL095W, strain BCK1 (second series), hits give low values 0.992 | locus YJL095W, strain BCK1, hits give low values 0.991 and 1 | locus YJL115W, strain asf1, hits give low values 0.96 | locus YJL129C, strain trk1, hits give low values 0.993 | locus YJL134W, strain LCB3, hits give low values 1 | locus YJL154C, strain vps35, hits give low values 0.979 | locus YJL164C, strain tpk1, hits give low values 0.962 | locus YJL166W, strain qcr8, hits give low values 1.01 | locus YJL168C, strain set2, hits give low values 1.01 | locus YJL187C, strain SWE1 (second series), hits give low values 1 | locus YJL187C, strain SWE1, hits give low values 0.984 | locus YJR043C, strain POL32, hits give low values 0.982
